Measured values taken from PubChem BioAssay AID652162 (Broad Institute, 2013).
Out of some 350,000 compounds screened, about 840 (0.24%) were called active. The full list was thinned out, with actives kept by preference. A number with no mark means an inactive call. No stated cut-off is given here; in the data, active means inhibition above about 10%; inactive means the rest.

What follows are molecules tested against Toxin B (Clostridioides difficile) (UniProt P18177) (assay: TcdB glycohydrolase inhibitors, primary screen, biochemical, single point, plate reader (AID 652162)). Conditions: TcdB glycohydrolase enzymatic assay, at 9.99 µM, stronger effect = higher value.
Sequence of Toxin B (Clostridioides difficile) (P18177 whole entry, looked up): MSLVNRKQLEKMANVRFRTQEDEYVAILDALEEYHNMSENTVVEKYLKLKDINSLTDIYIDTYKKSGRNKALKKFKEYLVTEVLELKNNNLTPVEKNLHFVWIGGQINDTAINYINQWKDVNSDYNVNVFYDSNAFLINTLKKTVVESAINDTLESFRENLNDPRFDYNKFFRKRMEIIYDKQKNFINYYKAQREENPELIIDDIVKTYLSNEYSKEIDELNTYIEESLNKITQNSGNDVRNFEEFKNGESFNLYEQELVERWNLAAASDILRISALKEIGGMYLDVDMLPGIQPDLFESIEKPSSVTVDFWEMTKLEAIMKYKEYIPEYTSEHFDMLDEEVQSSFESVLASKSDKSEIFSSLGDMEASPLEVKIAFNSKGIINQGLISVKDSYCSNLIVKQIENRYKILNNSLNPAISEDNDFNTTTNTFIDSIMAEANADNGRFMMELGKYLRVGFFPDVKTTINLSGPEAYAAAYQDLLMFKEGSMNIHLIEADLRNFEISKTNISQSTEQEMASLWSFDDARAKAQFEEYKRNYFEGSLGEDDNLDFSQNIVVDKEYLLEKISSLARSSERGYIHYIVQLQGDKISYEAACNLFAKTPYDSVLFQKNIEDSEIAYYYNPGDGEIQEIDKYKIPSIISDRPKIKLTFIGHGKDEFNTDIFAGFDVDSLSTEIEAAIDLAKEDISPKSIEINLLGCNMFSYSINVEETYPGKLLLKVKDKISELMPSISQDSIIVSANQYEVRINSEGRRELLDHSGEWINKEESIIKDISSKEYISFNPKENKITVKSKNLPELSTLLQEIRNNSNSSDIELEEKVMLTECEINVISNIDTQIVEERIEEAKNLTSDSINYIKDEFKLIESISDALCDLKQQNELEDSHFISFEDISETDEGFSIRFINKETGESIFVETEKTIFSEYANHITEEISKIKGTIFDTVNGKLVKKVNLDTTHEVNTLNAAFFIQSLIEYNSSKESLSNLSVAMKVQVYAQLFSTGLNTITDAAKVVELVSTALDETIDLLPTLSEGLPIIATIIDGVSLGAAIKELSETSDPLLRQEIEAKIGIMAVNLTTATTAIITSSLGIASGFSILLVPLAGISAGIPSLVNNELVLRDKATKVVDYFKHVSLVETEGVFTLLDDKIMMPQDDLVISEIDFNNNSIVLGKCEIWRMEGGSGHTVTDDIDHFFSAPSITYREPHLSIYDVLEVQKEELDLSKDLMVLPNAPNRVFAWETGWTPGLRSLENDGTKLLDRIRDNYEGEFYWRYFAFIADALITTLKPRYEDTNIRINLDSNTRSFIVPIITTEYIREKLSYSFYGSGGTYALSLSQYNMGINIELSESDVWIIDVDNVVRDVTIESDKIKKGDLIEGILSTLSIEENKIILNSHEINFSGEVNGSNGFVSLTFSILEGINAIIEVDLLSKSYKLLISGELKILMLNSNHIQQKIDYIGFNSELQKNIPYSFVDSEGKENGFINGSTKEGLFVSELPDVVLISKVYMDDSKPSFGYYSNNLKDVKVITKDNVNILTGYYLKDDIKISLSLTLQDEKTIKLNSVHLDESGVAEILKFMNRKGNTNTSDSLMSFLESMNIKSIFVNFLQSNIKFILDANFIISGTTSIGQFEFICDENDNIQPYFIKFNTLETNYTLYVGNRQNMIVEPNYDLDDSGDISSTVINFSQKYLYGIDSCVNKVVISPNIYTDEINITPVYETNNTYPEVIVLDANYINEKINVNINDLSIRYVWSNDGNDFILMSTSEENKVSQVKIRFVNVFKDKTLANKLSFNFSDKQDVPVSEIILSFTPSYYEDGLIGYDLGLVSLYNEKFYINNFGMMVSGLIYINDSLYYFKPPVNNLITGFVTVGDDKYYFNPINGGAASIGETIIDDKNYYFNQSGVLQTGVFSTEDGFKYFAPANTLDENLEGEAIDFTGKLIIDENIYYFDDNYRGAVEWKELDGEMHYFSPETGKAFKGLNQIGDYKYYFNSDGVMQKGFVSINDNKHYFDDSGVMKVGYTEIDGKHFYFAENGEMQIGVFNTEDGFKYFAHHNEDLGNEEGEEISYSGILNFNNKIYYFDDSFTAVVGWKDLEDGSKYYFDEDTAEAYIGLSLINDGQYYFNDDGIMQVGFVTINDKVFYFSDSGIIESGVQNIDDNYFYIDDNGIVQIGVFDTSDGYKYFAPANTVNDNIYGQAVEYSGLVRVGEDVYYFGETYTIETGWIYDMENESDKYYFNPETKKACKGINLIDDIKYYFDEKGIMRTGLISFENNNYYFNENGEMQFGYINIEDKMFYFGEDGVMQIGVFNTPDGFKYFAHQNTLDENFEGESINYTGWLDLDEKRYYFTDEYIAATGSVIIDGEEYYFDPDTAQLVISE

For `C/C(=N\NC(=O)CSc1nc2ccccc2c(=O)n1-c1ccccc1C)c1cccs1`, the inhibition was 11.8% (active).
With `Cc1ccc(NNC(=O)C2CCC2)cc1C` the inhibition was 58.9% (active).
In the case of `CC(=O)C1=CCC(c2ccccc2)N(S(=O)(=O)c2ccc(C)cc2)C1` (stereo not given), the inhibition is reported as 13.2% (active).
For `COCCN(C(=O)C(C)C)c1nnc(-c2ccc(C(C)(C)C)cc2)s1`, the inhibition was 10.1% (active).
`CN1CCN(/N=C/c2c[nH]c3ccccc23)CC1` was tested, and the inhibition was 12.7% (active).
In the case of `COC(=O)CN1C(C)=Nc2ccc(Br)cc2C1c1ccccc1` (stereo not given), the inhibition is reported as 55.6% (active).
In the case of `O=C(c1ccc(N2CCOCC2)c([N+](=O)[O-])c1)N1CCN(c2ccccc2F)CC1`, the inhibition is reported as 10.3% (active).
For `COC(=O)Cc1ccc(NC(=S)NCc2ccco2)cc1`, the inhibition was 16% (active).
For `COc1ccccc1N1CC(O)=C(c2nc3ccccc3s2)C1=N`, the inhibition was 14.9% (active).

First: Cc1ccccc1-n1c(SCC(=O)Nc2cccc3ccccc23)nc(O)cc1=O
Second: C[C@H](CO)N1C[C@H](C)[C@@H](CN(C)C(=O)Nc2cccc3ccccc23)Oc2c(NS(=O)(=O)c3ccccc3)cccc2C1=O
The inhibition of the first is higher: 1.39% for the first, -1.06% for the second.

Going from `C/C(=N\NC(=O)COc1c(C)cccc1C)c1cccs1` to `Cc1ccc(C)c(OCC(=O)NNC(=O)C2CCC2)c1`, the inhibition rises from 0.614% to 1.49%.

Going from `COc1ccccc1-c1cnc2c(c1)C(=O)N([C@H](C)CO)C[C@H](C)[C@H](CN(C)C(=O)CN(C)C)O2` to `CNC[C@H]1Oc2ncc(-c3ccccc3C)cc2C(=O)N([C@@H](C)CO)C[C@@H]1C`, the inhibition falls from 0.748% to 0.537%.

First: CCC(=O)N(C)C[C@@H]1Oc2ncc(C#Cc3cccnc3)cc2C(=O)N([C@@H](C)CO)C[C@@H]1C
Second: C[C@@H]1CN([C@H](C)CO)C(=O)c2cc(C#CC3(O)CCCC3)cnc2O[C@H]1CN(C)Cc1ccncc1
The inhibition of the first is higher: 0.973% for the first, 0.916% for the second.

First: C[C@H](CO)N1C[C@H](C)[C@H](CN(C)Cc2ccc3c(c2)OCO3)Oc2c(NC(=O)NC3CCCCC3)cccc2C1=O
Second: COc1ccc(NC(=O)N(C)C[C@H]2Oc3c(NC(=O)C4CC4)cccc3C(=O)N([C@@H](C)CO)C[C@@H]2C)cc1
The inhibition of the first is lower: -1.25% for the first, -0.546% for the second.

First: COc1ccccc1CNC(=O)C[C@@H]1CC[C@H]2[C@@H](COc3ccc(NS(=O)(=O)c4ccc(C)cc4)cc3C(=O)N2C)O1
Second: COC(=O)C[C@H]1CC[C@H]2[C@@H](COc3ccc(NC(=O)C4CC4)cc3C(=O)N2C)O1
The inhibition of the first is higher: 0.867% for the first, 0.647% for the second.

First: Cn1cnc(CCNC(=O)C[C@H]2CC[C@@H]3[C@H](COC[C@H](O)CN3C(=O)C3CC3)O2)c1
Second: O=C(C[C@H]1CC[C@H]2[C@@H](COC[C@H](O)CN2C(=O)c2ccccc2F)O1)NCc1ccccc1
The inhibition of the first is lower: -0.073% for the first, 0.135% for the second.

Compared with `COc1ccc(NC(=O)Nc2ccc3c(c2)C(=O)N([C@H](C)CO)C[C@H](C)[C@H](CN(C)C(=O)Nc2c(C)noc2C)OCCCC[C@@H](C)O3)cc1`, `Cc1noc(C)c1S(=O)(=O)Nc1ccc2c(c1)C(=O)N([C@@H](C)CO)C[C@H](C)[C@@H](CN(C)C)OCCCC[C@@H](C)O2` is lower in inhibition: 0.188% for the first, -1.17% for the second.

First: CC(C)NC(=O)Nc1ccc2c(c1)C(=O)N([C@@H](C)CO)C[C@H](C)[C@@H](CN(C)C)O2
Second: CC(C)NC(=O)Nc1ccc2c(c1)C(=O)N([C@H](C)CO)C[C@H](C)[C@@H](CN(C)C)OCCCC[C@H](C)O2
The inhibition of the first is higher: 0.811% for the first, 0.315% for the second.

Compared with `O=C(NNC(=O)C1CCC1)c1ccccc1`, `O=C(N[C@H]1C=C[C@@H](CC(=O)N2CCc3ccccc3C2)O[C@@H]1CO)C1CCOCC1` is lower in inhibition: 1.5% for the first, 1.24% for the second.

First: O=C(Nc1cccc(Cl)c1)N[C@H]1CC[C@H](CCNC(=O)C2CCOCC2)O[C@H]1CO
Second: O=C(C[C@@H]1C[C@@H]2c3cc(NC(=O)C4CCOCC4)ccc3O[C@@H]2[C@H](CO)O1)NCc1ccncc1
The inhibition of the first is higher: 0.073% for the first, 0.039% for the second.

Going from `CCOC(=O)C1=CC[C@@H](c2ccncc2)N(S(=O)(=O)c2ccc(C)cc2)C1` to `CCOC(=O)C1=CCC(c2ccc(F)cc2)N(S(=O)(=O)c2ccc(C)cc2)C1` (stereo not given), the inhibition falls from 3.35% to 1.19%.

Going from `CC(C)NC(=O)N1[C@H](CO)[C@H](c2ccccc2)C12CN(C(=O)Cc1ccccc1)C2` to `C/C=C/c1ccc([C@@H]2[C@@H](CO)N(C(=O)c3ccccc3)C23CN(C(C)=O)C3)cc1`, the inhibition rises from -9.73% to 1.41%.

Going from `CNC[C@H]1OCCCC[C@H](C)Oc2ccc(NS(=O)(=O)c3ccc(Cl)cc3)cc2C(=O)N([C@@H](C)CO)C[C@@H]1C` to `C[C@@H]1CCCCO[C@H](CN(C)C(=O)Nc2cccc3ccccc23)[C@H](C)CN([C@@H](C)CO)C(=O)c2cc(NC(=O)CCCN(C)C)ccc2O1`, the inhibition falls from 0.862% to -0.333%.

First: CCCC(=O)Nc1ccc2c(c1)C(=O)N(C)C[C@H](OC)[C@H](C)CN(CCc1ccccc1)[C@H](C)CO2
Second: COCC(=O)Nc1ccc2c(c1)C(=O)N(C)C[C@H](OC)[C@@H](C)CN(C(=O)c1cnccn1)[C@H](C)CO2
The inhibition of the first is lower: 0.195% for the first, 0.644% for the second.

First: Cc1noc(C)c1S(=O)(=O)Nc1ccc2c(c1)CC(=O)N([C@@H](C)CO)C[C@@H](C)[C@H](CN(C)S(=O)(=O)c1cccs1)O2
Second: Cc1noc(C)c1S(=O)(=O)N(C)C[C@@H]1Oc2c(NS(=O)(=O)c3cn(C)cn3)cccc2C(=O)N([C@H](C)CO)C[C@@H]1C
The inhibition of the first is higher: 1.18% for the first, -0.292% for the second.

Compared with `C[C@H]1CN([C@@H](C)CO)C(=O)Cc2cc(N(C)C)ccc2O[C@@H]1CN(C)S(=O)(=O)c1ccc(F)cc1`, `COc1ccc(S(=O)(=O)N(C)C[C@@H]2Oc3ccc(NC(=O)C4CC4)cc3CC(=O)N([C@@H](C)CO)C[C@@H]2C)cc1` is higher in inhibition: -6.02% for the first, 0.342% for the second.

Going from `COCCN(Cc1nc(-c2ccc(C(F)(F)F)cc2)no1)C(C)C` to `C[C@H](CO)N1C[C@H](C)[C@@H](CN(C)Cc2ccc(C(F)(F)F)cc2)Oc2ccc(NC(=O)CCC(F)(F)F)cc2C1=O`, the inhibition falls from 1.49% to 0.866%.

Going from `C[C@@H]1CN([C@H](C)CO)C(=O)c2cc(NS(C)(=O)=O)ccc2O[C@@H]1CN(C)S(C)(=O)=O` to `C[C@@H]1CN([C@@H](C)CO)C(=O)c2cc(C#CCN(C)C)cnc2O[C@H]1CN(C)S(=O)(=O)c1cn(C)cn1`, the inhibition rises from 0.537% to 1.29%.

Compared with `COCc1cn(CC[C@H]2CC[C@H](NC(=O)Nc3ccc4c(c3)OCO4)[C@@H](CO)O2)nn1`, `CO[C@H]1CN(C)C(=O)c2cc(NS(=O)(=O)CC(F)(F)F)ccc2OC[C@H](C)N(C(=O)c2ccc3c(c2)OCO3)C[C@H]1C` is lower in inhibition: 0.036% for the first, 0.021% for the second.

Going from `CN1CCN(/N=C/c2ccc(C#N)cc2)CC1` to `C[C@H](O)C#Cc1ccc([C@@H]2[C@@H](CO)N3CCCCN(C(=O)c4ccncc4)C[C@@H]23)cc1`, the inhibition rises from 0.047% to 0.304%.

First: C[n+]1ccc(/C=C/c2c[nH]c3ccccc23)cc1
Second: CCc1ccc(N2CC(O)=C(c3nc4ccccc4c(=O)[nH]3)C2=N)cc1
The inhibition of the first is lower: 1.44% for the first, 2.4% for the second.

Going from `O=C(C[C@@H]1C[C@@H]2c3cc(NC(=O)Nc4ccc(F)cc4)ccc3O[C@@H]2[C@H](CO)O1)NCC(F)(F)F` to `C[C@@H]1CN([C@@H](C)CO)C(=O)c2cc(-c3ccc(F)cc3)cnc2O[C@@H]1CN(C)Cc1ccc(C(=O)O)cc1`, the inhibition falls from 0.33% to -1.74%.

Compared with `CCC(CC)C(=O)N1CC(=O)Nc2ccc(Br)cc2C1c1ccccc1` (stereo not given), `O=C(C1CCC1)N1CC(=O)N2[C@H](CO)[C@H](c3ccc(C#CCc4ccccc4)cc3)[C@@H]2C1` is lower in inhibition: 3.15% for the first, 0.603% for the second.

First: COC(=O)Cc1nnn2c1[C@H](C)[C@@H](OC)c1cc(Br)ccc1-2
Second: COc1cccc(OC)c1C(=O)NC(=S)NCc1ccco1
The inhibition of the first is lower: 0.213% for the first, 1.13% for the second.

First: CC(=O)N(C)C[C@@H]1Oc2cc(-c3cncnc3)ccc2S(=O)(=O)N([C@@H](C)CO)C[C@H]1C
Second: COCC#Cc1cnc2c(c1)C(=O)N([C@@H](C)CO)C[C@@H](C)[C@@H](CN(C)S(=O)(=O)c1cccc(OC)c1)O2
The inhibition of the first is lower: -0.296% for the first, 0.452% for the second.

Going from `O=C(c1ccc(N2CCOCC2)c([N+](=O)[O-])c1)N1CCN(S(=O)(=O)c2cccs2)CC1` to `O=C(OCC(=O)N1CCOCC1)c1ccc(N2CCOCC2)c([N+](=O)[O-])c1`, the inhibition falls from 3.29% to 0.627%.

First: S=C(NCc1ccco1)Nc1ccc2c(c1)OCCO2
Second: CCS(=O)(=O)N1CCC2(CC1)CN(Cc1ccc3c(c1)OCO3)[C@H](CO)c1[nH]c3cc(OC)ccc3c12
The inhibition of the first is lower: -0.084% for the first, 0.545% for the second.

Going from `COc1ccc2c3c(n(C)c2c1)[C@H](CO)N(C(=O)C1CCCC1)CC31CCN(C(=O)c2ccncc2)CC1` to `O=C(c1ccncc1)N1CC(=O)N2[C@H](CO)[C@H](c3ccc(-c4ccccc4F)cc3)[C@@H]2C1`, the inhibition falls from 0.361% to -0.127%.

First: CCCC#Cc1ccc([C@@H]2[C@@H](CO)N3C(=O)CN(C(=O)Nc4cccc(F)c4)C[C@H]23)cc1
Second: CNC(=O)C[C@@H]1CC[C@@H]2[C@H](COC[C@H](O)CN2Cc2ccc(C(F)(F)F)cc2)O1
The inhibition of the first is higher: 0.796% for the first, -1.26% for the second.

In the case of `Oc1ccc(-c2[nH]ncc2-c2nc3ccccc3s2)c(O)c1`, the inhibition is reported as -1.73%.
